# Sampled rows, rich in hits. Any-hit rate of the full collection: about 7.6%.
# KCNH2 3.1 inh = KCNH2 3.1 (human) potassium channel inhibition; U2OS KCNH2 3.1, thallium flux FluxOr; stronger effect = lower value; activity change, % (tested at about 1.8 µM); hit rate 0.95% among 340,000; AID 720553;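 active = maximum activity change below -70%; inconclusive = maximum activity change from -70% to -50%; inactive = maximum activity change above -50%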;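 also: thallium influx rate constant from kinetic fluorescence after stimulation buffer; % is scaled to controls: 0 for no effect and ±100 for the full control effect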
#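 Measured as rate of thallium-driven FluxOr signal in transduced U2OS cells carrying the 3.1 channel, read kinetically for 2 min upon stimulation; values are rate constants scaled to DMSO control wells.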
# KB-3-1 cytotox = KB-3-1 parental cell cytotoxicity; Potency, µM (titrated, usually from 46.1 µM), most hits filed as cytotoxic; KB-3-1 viability, CellTiter-Glo ATP luminescence, 72 h; hit rate 1.4% among 400,000; AID 1347075; also: potency is read from the fitted curve at half-maximal effect; % is scaled to controls: 0 for no effect and ±100 for the full control effect; nearly all actives have a fitted effect of over 60% in size
#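 Parental KB-3-1 adenocarcinoma cells in phenol-red-free DMEM with 10% FBS were pin-treated with compounds at several concentrations, incubated 72 h at 37 °C, and viability read by CellTiter-Glo luminescence; concentration-effect curves were fitted after normalization.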
# KB-V1 cytotox = kills drug-selected multidrug resistant KB-V1 cells; KB-V1 MDR cells viability, CellTiter-Glo, 72 h; hit rate 3.4% among 400,000; Potency, µM (titrated, usually from 46.1 µM), most hits filed as cytotoxic; also: potency is read from the fitted curve at half-maximal effect; % is scaled to controls: 0 for no effect and ±100 for the full control effect; nearly all actives have a fitted effect of over 60% in size
#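 qHTS viability screen in drug-selected KB-V1 MDR cells: 72 h compound treatment at 37 degrees C, ATP luminescence end point.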
# KCNH2 WT inh = blocks the wildtype human KCNH2 potassium channel; Q12809; U2OS, BacMam KCNH2, thallium flux FluxOr; stronger effect = lower value; activity change, % at 1.84 µM; hit rate 0.37% among 340,000; AID 720551;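 active = maximum activity change below -70%; inconclusive = maximum activity change between -70% and -50%; inactive = maximum activity change above -50%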; also: % is scaled to controls: 0 for no effect and ±100 for the full control effect
# Target sequence (Q12809 whole entry, looked up): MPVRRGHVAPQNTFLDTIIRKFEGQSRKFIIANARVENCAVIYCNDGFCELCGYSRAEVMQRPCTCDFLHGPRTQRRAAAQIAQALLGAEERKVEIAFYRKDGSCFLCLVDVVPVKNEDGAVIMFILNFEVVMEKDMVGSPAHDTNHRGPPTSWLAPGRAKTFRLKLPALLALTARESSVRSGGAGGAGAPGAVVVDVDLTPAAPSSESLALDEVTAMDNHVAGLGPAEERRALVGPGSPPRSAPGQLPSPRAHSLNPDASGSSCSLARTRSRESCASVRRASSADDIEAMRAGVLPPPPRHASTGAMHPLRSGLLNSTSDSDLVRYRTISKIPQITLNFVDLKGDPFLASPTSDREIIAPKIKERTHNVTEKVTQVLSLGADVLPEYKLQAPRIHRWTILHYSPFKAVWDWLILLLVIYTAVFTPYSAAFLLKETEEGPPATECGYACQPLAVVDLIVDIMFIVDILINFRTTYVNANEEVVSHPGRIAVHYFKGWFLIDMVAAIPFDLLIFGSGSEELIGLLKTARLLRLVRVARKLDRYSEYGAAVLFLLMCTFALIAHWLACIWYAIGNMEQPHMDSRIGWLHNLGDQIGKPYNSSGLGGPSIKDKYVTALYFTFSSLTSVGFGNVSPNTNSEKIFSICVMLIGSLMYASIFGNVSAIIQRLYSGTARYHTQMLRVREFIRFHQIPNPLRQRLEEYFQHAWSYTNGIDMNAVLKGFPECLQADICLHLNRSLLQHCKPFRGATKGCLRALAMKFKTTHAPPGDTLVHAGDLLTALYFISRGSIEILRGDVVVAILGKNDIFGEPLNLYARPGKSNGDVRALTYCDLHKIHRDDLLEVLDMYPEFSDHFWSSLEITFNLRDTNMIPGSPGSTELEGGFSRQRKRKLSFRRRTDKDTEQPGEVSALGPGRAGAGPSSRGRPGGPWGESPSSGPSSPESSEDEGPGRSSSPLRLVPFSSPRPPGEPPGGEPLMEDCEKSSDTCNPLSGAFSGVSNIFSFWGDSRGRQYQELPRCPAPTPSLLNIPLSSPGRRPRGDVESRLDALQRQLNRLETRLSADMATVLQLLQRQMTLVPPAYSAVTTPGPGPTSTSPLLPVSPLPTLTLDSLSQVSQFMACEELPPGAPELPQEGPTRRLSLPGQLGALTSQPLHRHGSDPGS
#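 U2OS cells transduced with wild-type KCNH2 virus are loaded with FluxOr dye for 45 min, and thallium flux is measured in kinetic reads before and after stimulation buffer. Rate constants are normalized to DMSO controls.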
# SW480 rereplic = DNA re-replication induction in SW480 cells; SW480 DNA re-replication, Hoechst DNA content imaging, 48 h; Potency, µM (top dose mostly 46.1 µM), for inactives: at the top dose re-replication activation, most hits filed as activators; hit rate 1.8% among 340,000; AID 624297; also: potency is read from the fitted curve at half-maximal effect; % of control where 0% means no effect; nearly all actives have a fitted effect of over 55% in size
#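 Treated cells incubate 48 hr (37 C, 5% CO2), are stained 40 min with Hoechst, and nuclear fluorescence is enumerated; a rise in nuclei with high DNA signal marks re-replication.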
# MCF10A rereplic = inducers of DNA re-replication in MCF 10A breast cells; hit rate 2.9% among 350,000; Potency, µM (titrated, usually from 46.1 µM), inactives show at the highest dose activity, positive = re-replication, usual class: activators; MCF 10A DNA re-replication, Hoechst nuclear intensity, 48 h; also: potency is read from the fitted curve at half-maximal effect; % of control where 0% means no effect; nearly all actives have a fitted effect of over 50% in size
# An asterisk follows results filed as active; i = inactive; u = inconclusive; x = no result given; ! = not active in a repeat. Unless noted, calls follow the shape of the dose curve; as a rule, active = well fitted curve in the direction sought with a large enough effect; inconclusive = small, poorly fitted or top-dose-only effect, or another doubt; inactive = no such curve, though single readings can be large; an effect the other way counts as inactive or inconclusive.
SMILES,KCNH2 3.1 inh,KB-3-1 cytotox,KB-V1 cytotox,KCNH2 WT inh,SW480 rereplic,MCF10A rereplic
CCCc1[nH]n(-c2ccc(F)cc2)c(=O)c1C=Nc1cccc(F)c1,-5.6,5.8µM*,u,8.0,u,u
CCCCSc1cnn(-c2ccccc2)c(=O)c1SCCCC,9.2,18.4µM*,18.4µM*,5.5,u,u
O=C(NCc1ccccc1Br)c1ccc2nc(N3CCCCC3)sc2c1,x,i,i,x,x,x
CCOC(=O)N1CCN(CC(O)COc2c(C)cc(C)cc2C)CC1 (stereo unspecified),6.7,i,i,10.0,-4.5%,8.4%
NC(=S)NN=C1c2ccccc2-c2c(F)c(F)c(F)c(F)c21,3.4,u,u,-1.2,14.6µM*,6.51µM*
COc1cccc(CNC(=O)CC(NC(=O)c2ccccc2)c2ccccc2)c1 (stereo unspecified),16.6,i,u,3.1,-4.4%,18.3%
O=C(Nc1ccn(CCCN2CCC(N3CCOCC3)CC2)c(=O)n1)OCc1ccccc1,-9.4,i,i,-9.8,x,x
COCc1cc(C)nc(OCC(=O)N/N=C/c2ccc(OC)c(OC)c2)c1C#N,-0.3,i,i,2.1,9.7%,u
Cc1ccc(NC(=S)N2CCCC(c3nc4ccccc4[nH]3)C2)cc1 (stereo unspecified),-5.5,i,i,x,-34.7%,0.5%
O=C1/C(=C/c2ccco2)SC(=S)N1C1CCS(=O)(=O)C1 (stereo unspecified),5.6,i,i,3.7,12.5%,26.6%
COc1nc(N)c(C#N)c(-c2ccc(N(C)CCC#N)cc2)c1C#N,-2.7,i,u,-0.3,15.1%,18.4µM*
CCCOc1cccc(C2C(C(=O)c3ccc(C)o3)=C(O)C(=O)N2c2nc(C)c(C(C)=O)s2)c1 (stereo unspecified),-2.1,i,u,0.6,u,23.1µM*
COc1ccc(-c2nc(Cn3c(SCc4ccc(F)cc4)nc4ccncc43)c(C)o2)cc1OC,-1.7,u,i,-33.3,0.0%,3.66µM*
COc1cccc(NC(=O)c2cc(-c3ccncc3)nc3c(C)cc(C)cc23)c1,7.4,i,i,5.4,1.6%,15.4%
CC(C)OP(=O)(OC(C)C)C(Nc1ccccc1)c1ccc2c(c1)OCO2 (stereo unspecified),0.7,i,i,6.8,-1.2%,3.0%
COc1ccc(-n2nc([N+](=O)[O-])c(=NCCc3ccc(OC)c(OC)c3)n2O)cc1,-6.1,i,2.59µM*,3.0,2.7%,2.5%
CSCCC(NC(=O)c1ccccc1Cl)C(=O)NCC(c1ccc(F)cc1)N1CCOCC1 (stereo unspecified),4.3,i,i,-17.4,-3.2%,1.4%
CCOC(=O)c1ccccc1NC(=O)C1CCN(c2ncnc3sc(C)c(C)c23)CC1,5.7,u,23.1µM*,0.8,-10.1%,u
COC(=O)C(Cc1ccccc1)NC(=O)CCCC(=O)NCc1cccc(OC)c1 (stereo unspecified),-2.1,i,i,-70.0*,-9.2%,1.1%
CCc1ccc(-n2c(=O)c3c4c(sc3n(CC(=O)NCCCOC)c2=O)CCCC4)cc1,x,i,i,x,x,x
NC(=O)CSc1nnc2ccc(-c3ccc(F)cc3)nn12,-16.3,i,i,2.4,2.6%,1.9%
COc1cc(/C=N/N=C(/N)c2nonc2N)cc(Br)c1OCc1ccccc1C,-4.1,i,i,-5.4,1.4%,13µM*
Cc1ccc(C(=O)CN2C(=O)c3ccccc3S2(=O)=O)cc1,10.5,i,i,-4.5,-8.5%,-0.3%
COc1cccc(S(=O)(=O)Nc2cccc(C(=O)N3CCCCCC3)c2)c1,1.2,i,14.6µM*,-5.4,-37.1%,10.3%
CCc1cccc(CC)c1NC(=O)C1SC(=Nc2ccccc2C)C(c2nc3ccccc3s2)=C1N (stereo unspecified),26.1,u,i,10.5,8.2µM*,u
SMILES,KCNH2 3.1 inh,KB-3-1 cytotox,KB-V1 cytotox,KCNH2 WT inh,SW480 rereplic,MCF10A rereplic
CCOC(=O)c1sc(Nc2nc(C)cc(OC)n2)nc1C,0.3,i,i,0.2,-6.1%,10.4%
CN(C)/C=N/c1c(C#N)cnn1-c1ccc(C(F)(F)F)cn1,0.1,i,i,22.7,18.2%,14.6µM*
Cc1ccc2nc(-c3ccc(SCC(=O)Nc4nnc(C)s4)nc3)[nH]c2c1,-4.5,i,i,-7.0,u,18.4µM*
CC1CCCN(S(=O)(=O)c2ccc(C(=O)Nc3nnc(-c4ccco4)o3)cc2)C1 (stereo unspecified),-3.2,u,7.31µM*,-5.2,u,20.1%
COc1ccc(N2CCN(C(=O)CCCOc3cc(=O)n(C)c4ccccc34)CC2)cc1,17.0,i,8.2µM*,1.2,-0.4%,15.7%
CC(C)C[C@@H](NC(=O)C1CCC(CNC(=O)[C@H](Cc2ccccc2)NC(=O)OC(C)(C)C)CC1)C(=O)O (stereo partly specified),-10.7,i,i,0.1,-2.0%,-2.0%
CSCC[C@H](NC(=O)c1cccc([N+](=O)[O-])c1C)c1nc2ccccc2[nH]1,-1.4,i,16.4µM*,-1.7,12.5%,3.3%
O=C(Nc1cccc2ncccc12)c1ccc(-c2ccc(Br)cc2)o1,-18.0,i,10.3µM*,10.2,0.5%,1.3%
COc1cc(CN(C)Cc2cc(=O)n3ccsc3n2)ccc1OC(F)F,-4.4,i,13µM*,16.2,u,-3.9%
O=C(c1cccc(F)c1)N1CCN(c2cccc(Cl)c2)CC1,-1.9,20.6µM*,11.6µM*,1.6,u,u
CCN(CC(=O)Nc1cccc(S(=O)(=O)N(C)c2ccccc2)c1)Cc1cccs1,-5.7,u,4.61µM*,-7.0,-3.2%,17.4%
Cc1cccc2sc(NNC(=O)c3ccc(S(=O)(=O)N4CCc5ccccc5C4)cc3)nc12,0.6,5.8µM*,i,2.9,4.11µM*,u
CS(=O)(=O)c1ccc(C(=O)OCC(=O)Nc2ccc(OC(F)(F)F)cc2)cc1[N+](=O)[O-],x,u,i,x,x,x
CN1CCN(C(=O)CN(Cc2ccc(Cl)cc2)S(C)(=O)=O)CC1,1.5,i,i,1.3,-3.2%,-1.3%
COc1ccc(C(=O)OCC(=O)c2c[nH]c3ccccc23)cc1OC,-1.8,i,i,-3.9,-6.5%,19.3%
CNc1nc(C)c(C(=O)OCc2ccccc2)s1,9.9,i,20.6µM*,-15.6,0.5%,u
CC(C)OC(=O)Cc1nc2sc(-c3ccccc3)cc2c(=O)[nH]1,-10.5,i,u,1.7,-1.4%,14.1%
COc1ccc(N2CCN(C(=O)Cc3ccc(Br)cc3)CC2)cc1,17.8,i,20.6µM*,-6.2,-8.1%,7.8%
